From PubChem BioAssay (Tox21)
Records with an inconclusive call do not appear. Active and inactive are the calls of the source. Unless noted, calls follow the shape of the dose curve; as a rule, active = well fitted curve in the direction sought with a large enough effect in the repeat runs; inconclusive = weak or mixed curves; inactive = no such curve, though single readings can be large; an effect the other way counts as inactive or inconclusive.

Experiments:
[1] = qHTS assay for small molecule agonists of the p53 signaling pathway (AID 651631; calls by dose curve; also: nearly all actives have a fitted effect of over 15% in size; also: potency is read from the fitted curve at half-maximal effect)
Summary of the method: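 HCT-116 cells carrying a beta-lactamase reporter under p53 response elements were dosed with compound for 16 h at 37 °C. LiveBLAzer B/G FRET substrate was then added for 2 h at room temperature, and fluorescence intensity was read to detect pathway agonism.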

[2] = qHTS assay for small molecules that induce genotoxicity in human embryonic kidney cells expressing luciferase-tagged ATAD5 (AID 651632); also: nearly all actives have a fitted effect of over 15% in size; also: potency is read from the fitted curve at half-maximal effect
Summary of the method: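 HEK293T cells carrying a luciferase reporter tagged to ATAD5 were exposed to compound or DMSO vehicle for 16 hr at 37C, 5% CO2. Amplite was added, and after 30 min at room temperature luciferase activity was read as a marker of ATAD5 induction.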

[3] = qHTS assay for small molecule agonists of the p53 signaling pathway - cell viability (AID 651633; calls by dose curve;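 also: p53RE-bla HCT reporter cells with a stable beta-lactamase p53 reporter; series mostly up to about 83 µM; nearly all actives have a fitted effect of over 30% in size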)
Summary of the method: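 Viability counter-read: CellTiter-Glo luminescence (30 min, room temperature) in the same p53RE-bla plates. These plates had been exposed to compounds for 16 h at 37 C.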

[4] = qHTS assay for small molecules that induce genotoxicity in human embryonic kidney cells expressing luciferase-tagged ATAD5 - cell viability (AID 651634; calls by dose curve; also: nearly all actives have a fitted effect of over 25% in size)
Summary of the method: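 HEK293T cells expressing luciferase-tagged ATAD5 were exposed to compound or DMSO for 15.5 hr at 37C, 5% CO2. Viability was then read as live-cell protease activity by CellTiter-Fluor fluorescence after 30 min at 37C.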

[5] = qHTS assay to test for compound auto fluorescence at 590 nm (red) in HepG2 cells (AID 720674)
Summary of the method: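 Red autofluorescence (Ex/Em 540/590 nm, Rose Bengal sodium equivalents) was measured in HepG2 cells, 2,000 per well in MEM plus 10% FBS, plated overnight at 37 C. Readings were taken 1 hr after adding 23 nL compound or DMSO, at 37 C and 5% CO2.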

[6] = qHTS assay to test for compound auto fluorescence at 535 nm (green) in HepG2 cells (AID 720675)
[7] = qHTS assay to test for compound auto fluorescence at 460 nm (blue) in HEK293 cells (AID 720678)
Summary of the method: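 HEK293 cells (2,000 per well, medium with 10% dialyzed FBS) attached for 4-5 hr at 37C, then received compound and stood overnight at 37C, 5% CO2. Blue fluorescence was read at Ex/Em 405/460 nm and expressed relative to triamterene.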

[8] = qHTS assay to test for compound auto fluorescence at 590 nm (red) in HEK293 cells (AID 720679)
Summary of the method: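 HEK293 cells (2,000/well, medium with 10% dialyzed FBS) attached for 4-5 hr at 37C, received 23 nL compound and were incubated overnight at 37C, 5% CO2. Red fluorescence was then read at 540/590nm Ex/Em, referenced to Rose Bengal sodium.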

[9] = qHTS assay for small molecule disruptors of the mitochondrial membrane potential - cell viability (AID 720634; calls by dose curve;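 also: human HepG2 liver cancer cells; series mostly up to about 83 µM; nearly all actives have a fitted effect of over 20% in size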)
Summary of the method: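 HepG2 cells seeded overnight at 37 C, then exposed to compound or DMSO for 1 hr at 37 C, 5% CO2. m-MPI dye added, then CellTiter-Glo for 30 min at room temperature; viability read as ATP luminescence.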

[10] = qHTS assay for small molecule disruptors of the mitochondrial membrane potential (AID 720635); also: potency is read from the fitted curve at half-maximal effect
Summary of the method: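 Mitochondrial membrane potential tracked with Mito-MPS dye, red aggregates (ex 540/em 590 nm) against green monomers (ex 490/em 535 nm). Compound treatment 1 hr at 37C, dye 30 min in HepG2.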
% is scaled to controls: 0 for no effect and ±100 for the full control effect.

Cc1nc(-c2ccc(OCC(C)C)c(C#N)c2)sc1C(=O)O
active: Potency [2] 0.15 µM
inactive: Potency [1] | Potency [3] | Potency [4] | outcome [5] | outcome [6] | Potency [7] | outcome [8]

Cc1ccccc1C(=O)O
inactive: Potency [1] | Potency [3] | Potency [4] | Potency [9] | Potency [10] | outcome [5] | outcome [6] | Potency [7] | outcome [8]

Cc1ccc(Nc2ccc(O)c3c2C(=O)c2ccccc2C3=O)cc1
inactive: Potency [1] | Potency [2] | Potency [3] | Potency [4] | outcome [5] | outcome [6] | outcome [8]

Cc1c(C)n(CCN(C)C)c2ccc(C(=O)OCCN(C)C)cc12
active: Potency [1] 26.6 µM
inactive: Potency [2] | Potency [4] | Potency [9] | outcome [5] | outcome [6] | Potency [7] | outcome [8]

CCCCCCCCCCCl
inactive: Potency [1] | Potency [2] | Potency [4] | Potency [9] | Potency [10] | outcome [5] | outcome [6] | outcome [8]

O=C(O)C(O)[C@H](O)[C@@H](O)[C@H](O)[C@H](O)CO (stereo partly drawn)
inactive: Potency [1] | Potency [2] | Potency [3] | Potency [4] | outcome [5] | outcome [6] | Potency [7] | outcome [8]

NS(=O)(=O)c1cc2c(cc1Cl)NC(CSCc1ccccc1)=NS2(=O)=O
inactive: Potency [1] | Potency [2] | Potency [4] | Potency [9] | fluorescence, relative to Rose Bengal [5] -0.338% [at 18.6 µM] | fluorescence, % of fluorescein control [6] 0.0219% [at 18.6 µM] | fluorescence, % of triamterene [7] -0.0281% [at 18.6 µM] | fluorescence, % of fluorescent control [8] -0.0194% [at 18.6 µM]

O=C(O)c1ccc[n+]([O-])c1
inactive: Potency [1] | Potency [2] | Potency [4] | Potency [9] | Potency [10] | outcome [5] | outcome [6] | Potency [7] | outcome [8]

O=[N+]([O-])c1ccc(Oc2ccc([N+](=O)[O-])cc2)cc1
active: Potency [10] 5.57 µM
inactive: Potency [1] | Potency [2] | Potency [4] | Potency [9] | outcome [5] | outcome [6] | outcome [8]

COc1cc(CCC(C)=O)ccc1O
inactive: Potency [1] | Potency [2] | Potency [4] | Potency [9] | outcome [5] | outcome [6] | Potency [7]

C#CC(C)(O)CC(C)C (stereo not drawn)
inactive: Potency [1] | Potency [2] | Potency [4] | Potency [9] | Potency [10] | outcome [5] | outcome [6] | Potency [7] | outcome [8]

CC(C)=CCC/C(C)=C/C(=O)O
inactive: Potency [1] | Potency [2] | Potency [4] | Potency [9] | Potency [10] | outcome [5] | outcome [6] | Potency [7] | outcome [8]

OCCCCCCO
inactive: Potency [1] | Potency [2] | Potency [4] | Potency [9] | outcome [5] | outcome [6] | Potency [7]

CC(C)N1C(=O)c2ccccc2C1=O
inactive: Potency [1] | Potency [2] | Potency [4] | Potency [9] | Potency [10] | outcome [5] | outcome [6] | Potency [7]
